Most compounds without a hit are left out; they make up all but 4% or so of the library.
GDH-TPI counter-1 = GDH-TPI coupled enzyme inhibition counter-screen; 360,000 tested, 1.2% active; AID 588335; inhibition, % at 4.8 µM; GDH-TPI coupled enzyme counterscreen, NADH absorbance;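 also: 0% = DMSO wells and 100% = wells lacking the enzyme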
CCHFV vOTU inh = CCHFV vOTU protease inhibition. Pep-AMC fluorescence. inhibition, % at 11.5 µM. 370,000 tested, 0.55% active; also: 0% = vehicle wells with enzyme and 100% = no enzyme wells
MazF activator = activators of E. coli MazEF toxin-antitoxin RNase. 350,000 tested, 0.32% active. activation, % at 20 µM. AID 504720. FAM/BHQ RNA-DNA oligo cleavage fluorescence, 5 h. P0AE70; in the data active = activation above about 50%
Target sequence (P0AE70 whole entry, looked up): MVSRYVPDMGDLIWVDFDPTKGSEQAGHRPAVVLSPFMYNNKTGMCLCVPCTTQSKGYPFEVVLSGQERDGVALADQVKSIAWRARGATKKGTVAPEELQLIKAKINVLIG
Mtb FBA inh = Mtb fructose-bisphosphate aldolase inhibition. purified M. tuberculosis FBA, fluorescence read-out. P9WQA3. 360,000 tested, 2.3% active. inhibition, % at 1 µM; in the data active = inhibition above about 27%;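 also: 0% = vehicle and 100% = reference inhibitor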
Target sequence (P9WQA3 whole entry, looked up): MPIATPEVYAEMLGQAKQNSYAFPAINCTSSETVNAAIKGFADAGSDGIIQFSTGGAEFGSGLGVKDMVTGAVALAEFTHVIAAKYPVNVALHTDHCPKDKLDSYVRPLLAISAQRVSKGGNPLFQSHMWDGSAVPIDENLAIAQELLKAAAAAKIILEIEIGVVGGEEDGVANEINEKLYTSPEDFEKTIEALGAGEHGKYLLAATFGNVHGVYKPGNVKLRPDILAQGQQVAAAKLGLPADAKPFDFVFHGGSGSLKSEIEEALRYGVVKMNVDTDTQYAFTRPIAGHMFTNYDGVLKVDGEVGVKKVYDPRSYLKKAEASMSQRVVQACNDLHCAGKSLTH
Mtb betalactam = beta-lactam sensitization of Mtb H37Rv | M. tuberculosis H37Rv growth with meropenem, percent inhibition | inhibition, % at 25 µM | 330,000 tested, 0.27% active | AID 434955; call rule not given here;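 also: growth measured after seven days incubation then overnight dye step; 0% = bacteria only wells and 100% = bacteria with antibiotic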
Mtb FBA inh conf = confirmation of M. tuberculosis fructose-bisphosphate aldolase inhibitors. shares compounds with Mtb FBA inh. purified M. tuberculosis FBA, fluorescence read-out. inhibition, % at 1 µM. 5,600 tested, 78% active. AID 651616; in the data active = inhibition above about 27%;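 also: 0% = vehicle wells and 100% = reference inhibitor wells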
GDH-TPI counter-2 = inhibits GDH-TPI coupling enzymes, flagging Mtb FBA hits; inhibition, % at 1 µM; AID 652141; GDH-TPI coupled enzyme counterscreen, fluorescence; shares compounds with Mtb FBA inh; 5,600 tested, 81% active; in the data active = inhibition above about 10%
GDH-TPI dose = counter-screen for M. tuberculosis FBA inhibitors: GDH-TPI dose response. shares compounds with Mtb FBA inh. GDH-TPI coupled enzyme assay, fluorescence, artifact counterscreen. IC50, µM. 170 tested, 79% active; call rule not given here
* hit, by the source's call; ? = inconclusive; . = no result given; + = active, no number; ! = not confirmed by another sample. Rule as the data show it, unless noted: active = inhibition above about 30%; inactive = the rest.

SMILES | GDH-TPI counter-1 | CCHFV vOTU inh | MazF activator | Mtb FBA inh | Mtb betalactam | Mtb FBA inh conf | GDH-TPI counter-2 | others
CC(/C=N/NC(=O)c1cccnc1)=C\c1ccccc1 | 18.1 | 0.4 | 2.4 | -0.3 | 0.4 | . | .
COC(=O)[C@]12C[C@H](CC(=O)N3CCN(C(=O)C4CC4)CC3)C(=O)N(Cc3cccc4ccccc34)C1=C[C@H](COCc1ccccc1)O[C@@H]2C | . | 14.9 | . | . | . | . | .
Cc1ccc(/C=N/NC(=O)c2nn(C)cc2Cl)cc1 | 10.3 | 2.6 | 9.8 | 1.0 | 4.3 | . | .
Cc1cccn2c(=O)c3cc(C#N)c(=NC(=O)c4cccs4)n(CC(C)C)c3nc12 | 1.5 | -16.0 | 26.5 | 35.4* | -9.1 | + | 190.1*
CCn1ccnc1CNC(=O)c1ccc2oc(C(C)C)nc2c1 | -4.8 | 8.4 | -0.5 | 0.9 | -19.6 | . | .
Nc1ccccc1C(=O)Nc1nccs1 | 6.7 | -96.0 | -2.3 | 54.7* | -8.8 | 127.8* | 84.2*
O=C(O)CCN1C(=O)c2ccc(NC(=O)c3cccs3)cc2C1=O | 16.5 | -19.5 | 4.1 | 32.5* | 7.0 | 182.5* | 171.2*
CN(C)C1(CNCC(O)c2ccccc2)CCCCC1 (stereo not given) | 9.7 | -13.6 | 2.1 | 30.0* | -4.8 | 120.7* | 106.3*
O=S1(=O)c2ccc(Br)cc2OC[C@H](Cc2ccccc2)N1Cc1cn(Cc2ccc(Cl)cc2)nn1 | . | 4.3 | . | . | . | . | .
O=C(c1ccc(F)cc1)n1ccc(-c2cnc(-c3ccccc3)s2)n1 | 22.1 | -19.3 | -7.1 | 46.6* | 4.0 | 81.3* | 59.3*
CN(C(=O)COC(=O)CCCN1C(=O)c2cccc3cccc(c23)C1=O)C1CCS(=O)(=O)C1 (stereo not given) | 13.2 | -8.4 | 2.8 | 28.8* | -6.0 | 144.2* | 99.7*
Cc1c(OCC(=O)NC2CC(C)(C)NC(C)(C)C2)ccc2c1oc(=O)c1ccccc12 | 17.7 | -76.9 | 13.8 | 63.2* | 8.4 | 49.8* | 58.9*
CCOC(=O)c1nc2cc3n(c(CC(C)C)c-2c1C)CC(C)=C3C | 5.9 | -25.1 | 30.2 | 27.4* | 3.1 | 118.5* | 88.0*
C/C(Cl)=C/Cc1c(C)[nH]c2ccc(C)cc2c1=O | -6.8 | -1.7 | 4.9 | 0.0 | 2.4 | . | .
CCOC(=O)C1=C(C(=O)OCC)C2N(Cc3ccc(C#N)cc3)c3ccccc3[C@@]23C[C@@H](C(=O)OC)N(S(=O)(=O)c2cccs2)C3=N1 (stereo not given in full) | . | -4.8 | . | . | . | . | .
c1cc(-c2nnc3n2N=C(c2ccc4c(c2)OCO4)CS3)ccn1 | . | 18.2 | . | . | . | . | .
CCOC(=O)c1cnc2cc3c(cn2c1=O)CCCC3 | 12.4 | -67.6 | -14.2 | 93.8* | -2.4 | + | +
COC(=O)c1cc(COc2ccc3c4c(c(=O)oc3c2)CCCC4)c(C)o1 | 11.7 | -24.7 | 6.6 | 18.9 | -0.4 | . | .
Cc1ccc(C(=O)NCCCNc2ccc(C(F)(F)F)cc2[N+](=O)[O-])cc1 | -3.4 | 10.2 | 3.7 | -4.0 | -3.8 | . | .
CCOC(=O)C1CCCN(S(=O)(=O)c2cc3[nH]c(=O)c(=O)[nH]c3cc2C)C1 (stereo not given) | 18.8 | -24.6 | -0.1 | 47.5* | 1.5 | 83.3* | 58.2*
CCC(=O)Oc1ccc2c(C)cc(=O)oc2c1C | 4.0 | -91.2 | 0.9 | 39.3* | 17.0 | 93.6* | 95.0*
Cc1ccc(CNC(=O)CN(C(=O)C2(C)CC(=O)N=C3C=CC=CN32)c2cccc(C)c2C)cc1 (stereo not given) | 1.5 | -82.5 | 10.1 | 110.6* | 9.9 | 93.1* | 85.7*
O=C(NC1CCC1)c1ccc(C#CC2CC2)c[n+]1[O-] | . | 7.3 | . | . | . | . | .
O=C(Nc1cccnc1)c1ccc(COc2cc(Cl)ccc2Cl)o1 | -5.0 | 3.1 | -3.8 | -1.7 | 11.6 | . | .
CC(C)Oc1cccc(-c2cc(C(=O)NC(=S)N(C)c3ccccc3C(=O)O)c3ccccc3n2)c1 | 12.8 | -29.1 | -3.7 | 42.3* | 11.1 | 5.4 | -4.2
SMILES | GDH-TPI counter-1 | CCHFV vOTU inh | MazF activator | Mtb FBA inh | Mtb betalactam | Mtb FBA inh conf | GDH-TPI counter-2 | others
N#Cc1nc(Cc2cccc3ccccc23)oc1NCCN1CCOCC1 | 28.6 | 2.8 | -12.3 | 5.8 | -2.3 | . | .
Cc1cccn2c(=O)c3cc(C(=O)NCC(C)C)sc3nc12 | 10.2 | -24.7 | -2.3 | 20.4 | 3.6 | . | .
Cc1[nH]c2ccccc2c1/C=N/NC(=O)c1cc(-c2cccs2)[nH]n1 | 28.5 | -2.9 | 20.8 | 5.3 | 11.4 | . | .
CCCSc1nc(C)c2cc(C)cc(C)c2n1 | -5.9 | 9.6 | -4.3 | 5.5 | 0.5 | . | .
CCc1ccc2[nH]c3nc(C)cc(C)c3c(=O)c2c1 | 3.0 | -55.8 | 5.8 | 75.1* | 11.3 | 74.7* | 58.8*
CC1(C)Cc2c(cnn2-c2ccccc2)-c2c1c1ccccc1n2CC(O)CBr (stereo not given) | 0.0 | 16.1 | 5.9 | 30.6* | 91.8 | 162.8* | 107.5*
Cc1nc2scc(C)n2c(=O)c1S(=O)(=O)NCC1CCN(Cc2ccc(F)cc2)CC1 | 21.9 | -12.0 | 6.5 | 31.8* | -1.3 | 121.5* | 90.5*
CC(C)(C)c1cc(=O)n2c(C#N)c(C#N)nc2[nH]1 | 12.4 | -39.1 | 0.4 | 79.9* | -4.1 | 46.7* | 39.5*
CCn1c(/C=C/c2ccccc2)nc2ccccc21 | 65.2* | -58.7 | -0.8 | 57.6* | 47.0 | + | +
CCCCc1c(-c2ccccc2OC)ncn1Cc1ccc(OC)cc1 | . | 14.8 | . | . | . | . | .
CCCCCCCCN1C(=O)[C@@H](CC(=O)NCc2ccc(C)o2)C[C@@]2(C(=O)OC)C1=C[C@H](COCc1ccccc1)O[C@@H]2C | . | 12.7 | . | . | . | . | .
CCOC(=O)c1sc2cccc(F)c2c1N | 17.8 | -83.0 | 15.9 | 103.2* | -11.0 | + | 197.8*
COc1cc([C@@H]2Oc3cc(C4Oc5cc(O)cc(O)c5C(=O)[C@H]4O)ccc3O[C@H]2CO)ccc1O (stereo not given in full) | 25.6 | . | 4.3 | -1.2 | 6.8 | . | .
O=C(Nc1ccccc1)c1ccccc1N=Cc1cccc(O)c1 | 7.5 | -51.3 | -14.3 | 41.2* | -11.9 | 51.4* | 39.8*
CCOC(=O)CSc1nc2sc3c(c2c(=O)n1-c1ccc(OCC)cc1)CCN(C)C3 | 19.3 | -1.0 | 14.1 | 1.9 | 13.1 | . | .
COC(=O)C1=C(C)N(Cc2ccccc2C(F)(F)F)C(=NCc2ccc(C(F)(F)F)cc2)NC1c1ccccc1 (stereo not given) | . | 12.8 | . | . | . | . | .
O=[N+]([O-])c1ccccc1S(=O)(=O)Nc1ccc(-c2ccc(N3CCOCC3)nn2)cc1 | 14.9 | -2.7 | -1.4 | 53.2* | -13.2 | + | +
COc1ccc(-n2c(SC)nc3sc4c(c3c2=O)CCN(C)C4)cc1 | 26.2 | 10.8 | 4.5 | 11.2 | . | . | .
CCCCCc1c(C)[nH]c2nc3ccccc3n2c1=O | 1.3 | -13.8 | -1.1 | 0.8 | 0.7 | . | .
O=C(O)CCCCCNS(=O)(=O)c1ccc2c3c(cccc13)C(=O)N2 | 10.4 | -78.9 | 2.0 | 40.5* | -0.6 | 90.3* | 66.7*
CC1CC(C)CN(CCCNC(=O)CN2C(=O)COc3ccc(S(=O)(=O)N4CCOCC4)cc32)C1 (stereo not given) | 0.0 | -14.4 | 5.6 | -0.9 | -1.0 | . | .
Cn1cnc(S(=O)(=O)Nc2ccccc2C(=O)NCC2CC2)c1 | 0.7 | -16.4 | 3.4 | 29.1* | -4.7 | 82.3* | 63.6*
Fc1cccc(-n2c(-c3ccco3)nc3nc4ccccc4nc32)c1 | -7.0 | -12.7 | 19.0 | 51.5* | -12.3 | 73.5* | 49.0*

Screening data: PubChem BioAssay, several laboratories
